In all, about 59,000 compounds went through this assay and about 6,200 (11%) were called active. Another 9% or so got no clear call; they are omitted. Rule as the data show it: active = max dye-equivalent concentration above about 10 nM; inconclusive = mostly about 1.1 nM to 9.6 nM; inactive = weaker than that. Shown is part of a subset that was picked to be rich in actives.
assay: qHTS Assay for Spectroscopic Profiling in 4-MU Spectral Region; settings: compound autofluorescence, 340/450 nm, 4-MU equivalents; active compounds read high
Outline: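 Compounds in 100 mM Tris, pH 8.0, incubated 15 min at room temperature, then fluorescence read at 340 nm excitation/450 nm emission. Signal converted to 4-MU dye-equivalent concentration using an on-plate six-point 4-MU standard curve.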

SMILES | max dye-equivalent concentration
CN(CCc1ccccn1)S(=O)(=O)c1ccc2c3c(cccc13)C(=O)N2 | 790 nM (active)
Cc1noc(COc2ccccc2OCC(O)CNC(C)(C)C)n1 (stereo not drawn) | inactive
Nc1ccc2c3c(cccc13)C(=O)NC2=O | inactive
CCOC(=O)C1CCN(C(=O)C2CCN(S(=O)(=O)CC)CC2)CC1 | inactive
Fc1ccc(-c2nnc(CSc3nnc(-c4ccc5c(c4)OCO5)o3)o2)cc1 | inactive
O=C(c1csnn1)N1CCC2(CCN(Cc3nccs3)CC2)CC1 | inactive
COc1ccc(C2=CC(c3cccc(OC)c3)n3nnnc3N2)cc1 (stereo not drawn) | 13 nM (active)
COC(=O)Cc1cc(=O)n(-c2nc3ccccc3s2)[nH]1 | inactive
Cc1cc(C)nc(N(C#N)CC(=O)Nc2ccccc2)n1 | inactive
Cc1cc(Cl)c(S(=O)(=O)NCC2CCCO2)cc1OCC(N)=O (stereo not drawn) | inactive
COc1ccc2nc(NC(=O)c3ccc(Br)s3)sc2c1 | 460 nM (active)
COCC(C)NC(=O)c1ccc(Cl)c(Cl)c1 (stereo not drawn) | inactive
CC(C)OC(=O)C(C#N)c1nc2ccccc2nc1N1CCN(Cc2ccc3c(c2)OCO3)CC1 (stereo not drawn) | 110 nM (active)
CCOC(=O)N1CCN(C(=O)C2CCN(c3ncnc4c3sc3cccc(F)c34)CC2)CC1 | 18 nM (active)
CCn1c(CSc2nncn2-c2ccc(OC)cc2)nc2cc(S(=O)(=O)N(C)C)ccc21 | inactive
COc1ccc(-c2nc(-c3ccccc3)no2)c(OC)c1 | inactive
CCc1nnc(NC(=O)c2ccc(S(=O)(=O)NC3CCCCC3)cc2)s1 | inactive
c1n[nH]c(NCc2ccc3c(c2)OCO3)n1 | inactive
COc1cc(NC(=O)N2CCOCC2)cc(OC)c1 | inactive
COC(=O)N1CCC[C@@]2(CCN(C(=O)NC(C)C)C2)C1 | inactive
CCNC(=O)CN(c1ccc(C)cc1)S(=O)(=O)c1ccc(SC)cc1 | inactive
CCC(c1nnnn1Cc1ccccc1)N(Cc1cc2cc(OC)ccc2[nH]c1=O)CC1CCCO1 (stereo not drawn) | 32 nM (active)

SMILES | max dye-equivalent concentration
CC1=C(C(=O)OC2CCCCC2)C(c2cccnc2)n2ncnc2N1 (stereo not drawn) | inactive
O=C(O)C1C2C=CC(C2)C1C(=O)N1CCN(CCO)CC1 (stereo not drawn) | inactive
CC(C[N+](C)(C)C)OC(N)=O (stereo not drawn) | inactive
CS(=O)(=O)N(Cc1nc2sc3c(c2c(=O)[nH]1)CCCC3)C1CCCCC1 | 34 nM (active)
COC(=O)c1nc(NC(=O)c2ccc(Cl)cc2)n[nH]1 | inactive
COc1cc(Cl)cc(C2NC(=O)NC(C)=C2C(=O)NCc2ccccc2)c1O (stereo not drawn) | inactive
CCCOc1cccc(C(=O)Nc2nnn(CCC)n2)c1 | inactive
CCn1cc(C(=O)NCc2ccc3c(c2)OCO3)c2cc(OC)c(OC)cc2c1=O | inactive
CCOC(=O)c1cc2ccccc2nc1C | inactive
Cc1cc(C)c(C#N)c(SCc2ccc3c(c2)OCO3)n1 | inactive
COC(=O)c1ccccc1NC(=O)CN(Cc1ccccc1)S(C)(=O)=O | inactive
CN(C)c1nc2n(c(=O)n1)CCO2 | inactive
FC(F)(F)c1cc(-c2cccs2)nc(NCc2ccco2)n1 | 20 nM (active)
COc1cccc(-c2nc(Nc3ccncc3)c3ccccc3n2)c1 | inactive
O=C1CCCC2=C1C(c1cccs1)n1nc(SCc3ccccc3)nc1N2 (stereo not drawn) | 110 nM (active)
COC(=O)c1cc(NC(=O)CN2CCC(C(N)=O)(N3CCCCC3)CC2)cc(C(=O)OC)c1 | inactive
Cc1ccc(S(=O)(=O)C(C#N)c2nc3ccccc3nc2N2CCCC2)cc1C (stereo not drawn) | 150 nM (active)
COc1ccc(OC)c([C@H](O)CNC(=O)CN)c1 | inactive
CCN(CC)S(=O)(=O)c1ccc2[nH]cc(C(=O)NCCc3ccccc3)c(=O)c2c1 | inactive
CCOC(=O)c1[nH]cnc1C(=O)NC1CCCCC1 | inactive
CCC1=C/C(=C\c2ccc3c(c2)OCO3)C(=O)S1 | inactive
Cc1ccc(-c2c3c(=O)n(C)c(=O)n(C)c3cn2-n2cnnc2)cc1 | inactive

SMILES | max dye-equivalent concentration
O=C(OCC(=O)N1CCCC1)c1ccco1 | inactive
CCOc1ccccc1N(CC(=O)NC1CCCCC1)C(=O)CCCC(=O)Nc1ccccn1 | inactive
CN1[C@H]2CC(OC(=O)[C@@H](CO)c3ccccc3)C[C@H]1[C@H]1O[C@H]12 (stereo partly drawn) | inactive
CN(C)C(=O)/N=N\C(=O)N(C)C | inactive
CCOC(=O)c1[nH]c2ccc(OC)cc2c1NC(=O)CCN1CCN(Cc2ccccc2)CC1 | 57 nM (active)
CC(C)CCNC(=O)C1CCCN(S(=O)(=O)c2ccc(F)cc2)C1 (stereo not drawn) | inactive
OCc1nc(CO)n(Cc2ccccc2)n1 | inactive
CCOC(=O)N1CCN(C(=O)CSc2nnc(-c3c[nH]c4ccccc34)n2CCOC)CC1 | inactive
O=C(Oc1cccnc1)c1cc2ccccc2oc1=O | 82 nM (active)
Cc1ccc(S(=O)(=O)NCCN2CCOCC2)cc1C | inactive
CC(C)(C)c1cc(C(=O)NCc2cccnc2)ccn1 | inactive
CCCC[C@H]1C(=O)N(c2ccccc2)N(c2ccc(O)cc2)C1=O | inactive
Cn1nnc(NC(=O)CSc2ncn[nH]2)n1 | inactive
COc1ccc(CC(=O)Nc2ccc(-c3nnc(-c4ccc(C)cc4)o3)cc2)cc1 | inactive
O=C(NCCCN1CCN(c2ccccc2F)CC1)C1CCC(=O)N1C1CCCCC1 (stereo not drawn) | inactive
CCc1ccc2oc(-c3ccc(N)cc3)nc2c1 | 120 nM (active)
CCCCOc1ccccc1/C=c1/sc2nc(-c3oc4ccccc4c3C)nn2c1=O | inactive
CCOc1ccc(NC(=O)N(CCC(C)C)C(C)c2ccco2)cc1 (stereo not drawn) | inactive
CC1CCCN(c2ccc(C(=O)NCCc3ccccc3)cn2)C1 (stereo not drawn) | inactive
O=C(NCc1ccc(Cl)cc1)c1cc2c(nc3sccn32)s1 | inactive
Cc1nn(-c2ccccc2)c(C)c1C(=O)OCC(=O)NC(=O)NC1CCCCC1 | inactive
CCC(c1nnnn1C1CCCC1)N(Cc1cccs1)Cc1cc2cccc(C)c2[nH]c1=O (stereo not drawn) | inactive

SMILES | max dye-equivalent concentration
COc1ccc(S(=O)(=O)N2CCCC(C(=O)N3CCN(C)CC3)C2)cc1C (stereo not drawn) | inactive
Cc1nnc2sc(-c3ccco3)nn12 | inactive
CC1=NCCN1S(=O)(=O)c1ccc(Br)c(C)c1 | inactive
Cc1cccn2c(=O)c3cc(C#N)c(=O)n(CCCN4CCOCC4)c3nc12 | 8300 nM (active)
O=C(CN1C(=O)CCS(=O)(=O)c2ccccc21)NCc1ccc(F)cc1 | inactive
COCCn1c(C)cc(C(=O)CSc2ncnc3sc4c(c23)CCC4)c1C | inactive
O=C(CCc1ccccc1)Nc1ccc(NC(=O)C2CC2)nc1 | inactive
CC(=O)N1CCC2(CCCN(Cc3ccccc3)C2)CC1 | inactive
COc1ccc(S(=O)(=O)N2CCCCC2)cc1Br | inactive
COc1ccc(S(=O)(=O)N2CCN(c3ncnc4c(-c5ccccc5)nsc34)CC2)cc1 | 88 nM (active)
Cn1c(COc2ccc(Cl)cc2)nc2ccccc2c1=O | inactive
O=C(Nc1cccc(F)c1)N1CC2(CCN(C(=O)c3csnn3)CC2)C1 | inactive
Oc1c(Br)cc(CN(Cc2cc(Br)c(O)c(Br)c2)C2CCCCC2)cc1Br | inactive
Cc1cccc2cc(CN(Cc3cccs3)C(c3nnnn3C3CCCC3)C(C)C)c(=O)[nH]c12 (stereo not drawn) | inactive
NC(=O)CSc1c[nH]c2ccccc12 | inactive
O=C1CC(Cc2ccccc2)C(=O)N1c1ccc(Cl)cn1 (stereo not drawn) | inactive
Cn1c(-c2ccco2)nc2cc3ccccc3cc21 | 890 nM (active)
CCn1c(NCCc2ccc(OC)c(OC)c2)nc2c1c(=O)n(C)c(=O)n2C | inactive
COc1ccc(NC(=O)N2CC3(CCN(C(=O)c4cccn4C)CC3)C2)cc1 | inactive
Nc1ncc(-c2cc3ccccc3oc2=O)s1 | inactive
CCOCCCN1C(=O)CN(C2CCCCC2)C(=O)C1c1ccc(OCC)c(OC)c1 (stereo not drawn) | inactive
COc1ccc(Cl)cc1NC(=O)C1CC(=O)N(c2ccc(F)cc2)C1 (stereo not drawn) | inactive

SMILES | max dye-equivalent concentration
FC(F)(F)c1nnc2sc(-c3ccco3)nn12 | inactive
CCN(CC)CCN1C(=O)C(=O)/C(=C(/O)c2ccc(OC)c(OC)c2)C1c1ccccn1 (stereo not drawn) | 33 nM (active)
CC(=O)Nc1ccc(-c2nn3c(C)nnc3s2)cc1C | inactive
O=C(NCc1ccco1)c1cc(-c2cccnc2)nc2ccc(Cl)cc12 | inactive
O=C(Nc1nnc(CCc2ccccc2)s1)C1CCCO1 (stereo not drawn) | inactive
CC1(c2ccccc2Cl)NC(=O)N(CC(=O)NC(=O)NCc2ccco2)C1=O (stereo not drawn) | inactive
CC(=O)c1ccc(N2C(=NC(=O)C(C)C)SC3CS(=O)(=O)CC32)cc1 (stereo not drawn) | inactive
CC(C)C(=O)N1c2ccccc2NC2=C(C(=O)CCC2)C1c1ccc(N(C)C)cc1 (stereo not drawn) | inactive
CCOc1ccc2c(c1)cc(CN(C(=O)CC)C1CCCCC1)c1nnnn12 | inactive
N#Cc1cccc(NC(=O)CCC2CCCC2)c1 | inactive
O=c1[nH][nH]c(=O)c2cc(N3CCCC3)ccc12 | 53 nM (active)
O=C(CSc1nnc(-c2cccnc2)n1Cc1ccco1)c1ccc(Cl)cc1 | inactive
CCCOc1ccccc1C(=O)NCCCC(=O)O | inactive
COc1ccc(C(=O)CSc2nnc(COc3ccccc3)n2Cc2ccco2)cc1 | inactive
COc1ccc(C(=O)n2nc(-c3ccc(C)cc3)nc2N)cc1OC | 35 nM (active)
O=C(Cn1c(=O)sc2ccccc21)Nc1ccc2c(c1)OCCO2 | inactive
Cc1cccc2cc(CN(Cc3ccc4c(c3)OCO4)Cc3nnnn3C3CCCC3)c(=O)[nH]c12 | inactive
CC(=O)OC(C)C[N+](C)(C)C (stereo not drawn) | 500 nM (active)
COc1ccc(N2CCN(C(c3cc4ccc(C)cc4[nH]c3=O)c3nnnn3C3CCCC3)CC2)cc1 (stereo not drawn) | inactive
CCC12CN3CC(CC)(CN(C1)C31C(=O)N(C)c3ccc(C)cc31)C2=O (stereo not drawn) | inactive
